# Reference: PubChem BioAssay
# Active and inactive are the calls of the source.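 Rule for the calls: active = inhibition at or above 50% relative to wild type and mutant plate controls; inactive = inhibition below 50%.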
# Assay: loss of swimming-algae plug formation – whole organism, Chlamydomonas reinhardtii, WT vs cilia-less mutant, absorbance, 96-well, primary screen (AID 463189);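 note: 0% = wild type cc124 cells in DMSO and 100% = ciliumless bld1 mutant cells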
# Conditions: Chlamydomonas reinhardtii gravitaxis, OD600 absorbance, 2 days; at 10 µM; hits give high values
row,SMILES,inhibition
1,O=C(O)[C@@H]1C[C@H](C(=O)O)N1,1.3% (inactive)
2,O=C1NC(c2cccc([N+](=O)[O-])c2)=CCN1c1ccccc1O,-0.979% (inactive)
3,NC(C(=O)N[C@@H]1C(=O)N2C(C(=O)O)=C(Cl)CS[C@H]12)c1ccccc1 (stereo not given in full),7.28% (inactive)
4,NO,-14.1% (inactive)
5,C=C[C@H]1CN2CCC1C[C@H]2[C@H](O)c1ccnc2ccc(OC)cc12 (stereo not given in full),-14.7% (inactive)
6,O=C(O)C1CCNCC1,4.95% (inactive)
7,O=NN(CCCl)C(=O)NCCCl,6.33% (inactive)
8,CC1=C(CC(=O)O)c2cc(F)ccc2/C1=C\c1ccc(S(C)(=O)=O)cc1,2.22% (inactive)
9,Ic1ccc(N2CCN(Cc3c[nH]c4ncccc34)CC2)cc1,7.68% (inactive)
10,C[C@@H](NCCc1ccc(O)cc1)[C@@H](O)c1ccc(O)cc1,2.54% (inactive)
11,C[C@]12CC[C@@H]3c4ccc(O)cc4CC[C@H]3[C@@H]1CC[C@@H]2O,5.14% (inactive)
12,O=C(c1ccccc1)c1ccc2n1CCC2C(=O)O (stereo not given),-6.13% (inactive)
13,CC[N+](CC)(CC)CC(=O)Nc1c(C)cccc1C,6.77% (inactive)
14,Cc1ccc(C(=O)O[C@H](C(=O)O)[C@H](OC(=O)c2ccc(C)cc2)C(=O)O)cc1 (tested in a mixture with another compound),5.96% (inactive)
15,CC(C)NCC(O)COc1cccc2ccccc12 (stereo not given),6.9% (inactive)
16,NC(=Nc1ccccc1)NC(=O)c1nc(Cl)c(N)nc1N,-0.27% (inactive)
17,CC(C)[C@@H]1NC(=O)[C@H](CCCCN)NC(=O)[C@@H](Cc2c[nH]c3ccccc23)NC(=O)[C@H](Cc2ccc(O)cc2)NC(=O)[C@H](C)N(C)C(=O)[C@H](Cc2ccccc2)NC1=O,6.6% (inactive)
18,CN(C)CCC=C1c2ccccc2C=Cc2ccccc21,12.9% (inactive)
19,COc1cc2c(cc1OC)-c1cc(=Nc3c(C)cc(C)cc3C)n(C)c(=O)n1CC2,10.5% (inactive)
20,C[C@@](Cc1ccc(O)c(O)c1)(NN)C(=O)O,-8.89% (inactive)

row,SMILES,inhibition
1,O=C(O)CN(CCN(CC(=O)O)CC(=O)O)CCN(CC(=O)O)CC(=O)O,6.57% (inactive)
2,CCCCS(=N)(=O)CCC(N)C(=O)O (stereo not given),-0.023% (inactive)
3,COc1ccccc1CNCCCCCCNCCCCCCCCNCCCCCCNCc1ccccc1OC,126% (active)
4,Cc1nc2c(OCc3ccccc3)cccn2c1CC#N,3.47% (inactive)
5,NC1CONC1=O (stereo not given),8.19% (inactive)
6,CN(CCOc1ccc(C[C@H](Nc2ccccc2C(=O)c2ccccc2)C(=O)O)cc1)c1ccccn1,1.04% (inactive)
7,CCCCCCCCCCCCC/C=C/C(O)C(N)CO (stereo not given),-1.48% (inactive)
8,NC(N)=NC(N)=Nc1ccccc1,4.74% (inactive)
9,CC(C)(CO)Cc1cc(C(C)(C)C)c(O)c(C(C)(C)C)c1,-2.65% (inactive)
10,Nc1ncnc2c1c(-c1ccc(Oc3ccccc3)cc1)cn2C1CCCC1,35.3% (inactive)
11,O=C(O)C1CN(CCCP(=O)(O)O)CCN1 (stereo not given),-0.924% (inactive)
12,Cc1ccc(/C(=C\CN2CCCC2)c2ccccn2)cc1,11.6% (inactive)
13,Cc1cc2c(cc1Cl)N(C(=O)Nc1ccnc3ccccc13)CC2,-0.614% (inactive)
14,Nc1nc2[nH]c(=O)cnc2c(=O)[nH]1,5.48% (inactive)
15,CCc1cccc(N(C)C(N)=Nc2cccc3ccccc23)c1,-1.11% (inactive)
16,COc1cccc(OC)c1OCCNCC1COc2ccccc2O1 (stereo not given),0.114% (inactive)
17,CCSC(N)=Nc1ccc(C(F)(F)F)cc1,3.43% (inactive)
18,COc1ccc(NC(=O)/C=C/c2ccc(Cl)cc2)cc1,6.25% (inactive)
19,O=C1CCC(c2ccc(-n3ccnc3)cc2)=NN1,-5.18% (inactive)
20,CNCC(O)c1ccc(O)c(O)c1 (stereo not given),4.49% (inactive)
